From PubChem BioAssay AID720597 (Broad Institute, 2013)
Entries with a potency or affinity are not part of this list. Calls of active or inactive are those of the source.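 Rule for the calls: active = fitted half-maximal dose no more than twice the top valid tested dose, for compounds that lower signal; inconclusive = fit invalid, or curve flat with activity between -70 and -30; inactive = potency past limit, curve flat within ±30, or signal increasing.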

molecular target: NAD-dependent protein deacylase sirtuin-5, mitochondrial (Homo sapiens) (UniProt Q9NXA8); test: blockers of sirtuin-5 peptide desuccinylation – biochemical, fluorescence imaging, cherry-pick, set 6, dose response (AID 720597); conditions: Purified SirT5, succinyl-peptide-AMC/trypsin fluorescence; series mostly up to 15 µM;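 note: lower AMC signal can also come from blocking the trypsin step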
Sequence (Q9NXA8 whole entry, looked up): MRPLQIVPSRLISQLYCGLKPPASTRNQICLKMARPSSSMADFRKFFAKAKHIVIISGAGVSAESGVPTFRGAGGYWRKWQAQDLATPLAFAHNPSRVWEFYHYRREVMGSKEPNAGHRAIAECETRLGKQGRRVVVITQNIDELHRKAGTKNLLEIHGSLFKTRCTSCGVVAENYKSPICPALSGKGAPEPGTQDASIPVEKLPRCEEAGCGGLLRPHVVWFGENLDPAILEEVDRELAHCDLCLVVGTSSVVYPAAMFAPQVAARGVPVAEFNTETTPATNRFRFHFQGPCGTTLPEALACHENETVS

outcome, inactive:
C[C@@H]1CN([C@@H](C)CO)C(=O)c2ccccc2-c2ccccc2CO[C@H]1CN(C)Cc1ccccc1C(F)(F)F, C[C@H]1CCCCO[C@H](CN(C)Cc2ccc(C(F)(F)F)cc2)[C@@H](C)CN([C@@H](C)CO)C(=O)c2cc(NS(=O)(=O)c3ccc(Cl)cc3)ccc2O1, O=C(C[C@@H]1CC[C@@H]2[C@H](COC[C@@H](O)CN2Cc2ccc3c(c2)OCO3)O1)N1CCOCC1, Cc1noc(C)c1S(=O)(=O)Nc1ccc2c(c1)C(=O)N([C@@H](C)CO)C[C@@H](C)[C@H](CN(C)Cc1ccc(Cl)c(Cl)c1)OCCCC[C@@H](C)O2, CCCNC(=O)N(C)C[C@H]1Oc2cc(C#CC(C)C)ccc2S(=O)(=O)N([C@H](C)CO)C[C@@H]1C, C[C@@H]1CN([C@@H](C)CO)C(=O)c2cc(NS(=O)(=O)c3ccccc3)ccc2O[C@@H]1CN(C)Cc1ccc(Oc2ccccc2)cc1, COc1cccc(S(=O)(=O)N(C)C[C@H]2Oc3cc(C4=CCCC4)ccc3S(=O)(=O)N([C@@H](C)CO)C[C@@H]2C)c1, C[C@H](CO)N1C[C@H](C)[C@@H](CN(C)Cc2ccc(Oc3ccccc3)cc2)Oc2ccc(NS(=O)(=O)c3ccc(Cl)cc3)cc2CC1=O, COc1ccccc1C(=O)Nc1ccc2c(c1)C(=O)N(C)[C@H]1CC[C@H](CC(=O)Nc3cccc(C(C)C)c3)O[C@@H]1CO2, O=C(O)[C@@H]1[C@@H](CO)[C@@H]2Cn3c(ccc(-c4ccccc4F)c3=O)[C@@H]2N1Cc1ccccc1, C[C@@H]1CN([C@@H](C)CO)C(=O)c2cccc(NS(=O)(=O)c3ccc(F)cc3)c2O[C@H]1CN(C)C(=O)Nc1ccccc1, C[C@@H]1CN([C@H](C)CO)C(=O)c2cc(C#CCN(C)C)cnc2O[C@H]1CN(C)Cc1ccncc1, C[C@@H]1CN([C@@H](C)CO)C(=O)c2cccc(NC(=O)c3ccc(-c4nccs4)cc3)c2O[C@@H]1CN(C)Cc1ccc(C(F)(F)F)cc1, C/C=C/c1cnc2c(c1)C(=O)N([C@@H](C)CO)C[C@@H](C)[C@@H](CN(C)C(=O)NC1CCCCC1)O2, CCCC#Cc1ccc([C@@H]2[C@@H](CO)N3CCCCN(S(=O)(=O)Cc4ccccc4)C[C@@H]23)cc1, CNC[C@H]1Oc2ccc(NC(=O)Nc3ccc(F)cc3)cc2CC(=O)N([C@@H](C)CO)C[C@@H]1C, CO[C@H]1CN(C)C(=O)c2cc(NC(=O)c3ccccc3F)ccc2OC[C@H](C)NC[C@@H]1C, CCCC#Cc1ccc([C@@H]2[C@H]3CN(S(=O)(=O)Cc4ccccc4)CCCCN3[C@H]2CO)cc1, CC(C)NC(=O)N1[C@H](CN(C)C(=O)c2ccccc2)[C@@H](c2ccccc2)[C@@H]1CO, Cc1ccc(S(=O)(=O)N[C@@H]2CC[C@@H](CC(=O)N3CCN(c4ccccc4)CC3)O[C@@H]2CO)cc1, O=C(C[C@@H]1C[C@H]2c3cc(NC(=O)c4ccc5c(c4)OCO5)ccc3O[C@H]2[C@H](CO)O1)NCc1ccc(Oc2ccccc2)cc1, C[C@H](CO)N1C[C@H](C)[C@H](CN(C)Cc2ccc(C(F)(F)F)cc2)Oc2c(NC(=O)c3nc4ccccc4s3)cccc2C1=O, C[C@@H]1CN([C@H](C)CO)C(=O)c2cc(-c3ccc(F)cc3)cnc2O[C@H]1CN(C)C(=O)Cc1ccccn1, C[C@H]1CN([C@@H](C)CO)C(=O)c2ccccc2-c2ccccc2CO[C@@H]1CN(C)Cc1ccc(C(F)(F)F)cc1, C[C@@H]1CN([C@H](C)CO)C(=O)Cc2cc(NC(=O)Nc3ccc(F)cc3)ccc2O[C@@H]1CN(C)C, C[C@H]1CN([C@@H](C)CO)S(=O)(=O)c2ccc(/C=C/c3ccccc3)cc2O[C@H]1CN(C)C(=O)NC1CCCCC1, C[C@@H]1CN([C@@H](C)CO)C(=O)Cc2cc(NC(=O)Nc3ccc(F)cc3)ccc2O[C@H]1CN(C)C, Cc1ccc(S(=O)(=O)Nc2ccc3c(c2)C(=O)N([C@H](C)CO)C[C@H](C)[C@@H](CN(C)Cc2ccc(C(F)(F)F)cc2)OCCCC[C@H](C)O3)cc1, C[C@H](CO)N1C[C@H](C)[C@@H](CN(C)C(=O)Cc2ccccc2)OCc2ccccc2-c2c(n(C)c3ccccc23)C1=O
